Screening data from PubChem BioAssay.
Only some compounds are listed: those with a hit (about 5.4% of all), similar ones and a draw of the others.
HSF-1 act: increases HSF-1 driven luciferase reporter signal. 1.7% of 300,000 active. AID 504408. activation, % at 9 µM. NIH3T3-HGL HSF-1 luciferase reporter, MG132, 8 h; 100% = twice DMSO control signal;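 active = mean replicate activation of at least 50% with a set share of replicates each reaching 50%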;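 also: 0% = median of the neutral control wells and 100% = twice that signal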
HSF1 inhib: HSF1 inhibition; NIH3T3-HGL HSE-luciferase, MG132-induced, luminescence 8 h; active compounds read low; activity change, negative = inhibition, % at 7.5 µM (by protocol); 0.77% of 300,000 active;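 active = more than half of replicate wells show activity change below -50%, luminescence cut by over half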;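 also: luciferase reports HSF-1 transcriptional activity via heat shock element; 0% = median of DMSO wells and -100% = zero luminescence signal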
NR0B1 inh: NR0B1 (DAX1) inhibition; P51843; HEK293 Gal4-DAX1 luciferase reporter, luminescence; inhibition, % at 6.75 µM; 0.99% of 340,000 active; AID 504766;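 active = inhibition above the mean over all tested compounds plus 3 SD, cut at about 4.2% in these data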;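 also: 0% = DAX1-transfected cells with DMSO and 100% = empty-vector control cells with DMSO; inhibition shows as a rise in luminescence from relieved DAX1 repression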
FXN GAA850 act: frataxin GAA850 promoter activation | HEK293 lucGAA850 FXN promoter luciferase reporter, 24 h; percent of 10 µM SAHA response | activation, % at 6 µM | 0.56% of 360,000 active | AID 540364;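 active = activation above the average of all compounds screened plus 3 SD, cutoff fixed separately per campaign, cut at about 7.5% in these data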;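 also: 0% = DMSO wells and 100% = 10 µM SAHA wells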
AHR activator: human AHR activation | AID 2796 | activation, % at 5 µM | P35869 | AHR-responsive luciferase reporter cells, luminescence | 2.5% of 320,000 active; in the data active = activation above about 47%;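 also: 0% = vehicle wells and 100% = reference agonist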
Target sequence (P35869 whole entry, looked up): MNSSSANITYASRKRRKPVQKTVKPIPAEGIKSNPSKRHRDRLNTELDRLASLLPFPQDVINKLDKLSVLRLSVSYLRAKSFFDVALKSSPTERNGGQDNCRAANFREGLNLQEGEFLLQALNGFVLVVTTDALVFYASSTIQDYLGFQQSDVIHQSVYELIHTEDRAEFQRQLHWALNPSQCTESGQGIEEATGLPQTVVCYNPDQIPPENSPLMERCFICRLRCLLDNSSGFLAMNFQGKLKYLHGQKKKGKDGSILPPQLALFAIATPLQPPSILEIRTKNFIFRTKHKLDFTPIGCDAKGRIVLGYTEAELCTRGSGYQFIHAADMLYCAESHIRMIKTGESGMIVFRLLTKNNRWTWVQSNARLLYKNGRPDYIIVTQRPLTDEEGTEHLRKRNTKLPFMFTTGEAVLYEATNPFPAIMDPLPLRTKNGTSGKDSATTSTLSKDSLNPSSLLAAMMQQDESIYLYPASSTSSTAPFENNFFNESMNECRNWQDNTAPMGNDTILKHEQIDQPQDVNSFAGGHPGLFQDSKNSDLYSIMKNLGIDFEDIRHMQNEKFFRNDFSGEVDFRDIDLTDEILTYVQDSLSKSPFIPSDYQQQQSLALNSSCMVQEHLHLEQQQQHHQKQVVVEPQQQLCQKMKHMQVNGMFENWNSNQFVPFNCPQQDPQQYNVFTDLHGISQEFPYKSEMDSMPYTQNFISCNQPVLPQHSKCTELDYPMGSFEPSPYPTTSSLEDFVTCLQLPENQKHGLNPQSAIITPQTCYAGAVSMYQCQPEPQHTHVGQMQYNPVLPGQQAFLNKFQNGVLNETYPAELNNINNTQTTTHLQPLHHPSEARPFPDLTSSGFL
Starred values were filed as active, the others as inactive; · = no result given.

SMILES | HSF-1 act | HSF1 inhib | NR0B1 inh | FXN GAA850 act | AHR activator
COc1ccc(/C=C2\SC(=S)N(CCC(=O)Nc3cccc(O)c3)C2=O)cc1 | 92* | 67 | 4.8* | -4 | ·
N/C(=N\OC(=O)c1ccc2ccccc2c1)c1ccncc1 | 40 | 14 | 5.2* | 2 | -2
CCC(=O)N/N=c1/sc2ccccc2n1C | 13 | 5 | 0 | 0 | 36
COc1ccc(OC)c(CN2CCN(C(=O)c3ccc(S(=O)(=O)N4CCCCCC4)cc3)CC2)c1 | · | · | 0 | -4 | ·
Clc1cccc(C2Nc3cccc4cccc(c34)N2)c1Cl | 2 | 3 | -1 | 0 | 59*
CCC(C)(C)NC(=O)CN(Cc1cccs1)C(=O)CNS(=O)(=O)c1ccc(C)cc1 | 17 | 4 | 6.4* | -1 | -1
Cc1c(NC(=O)COC(=O)c2ccccc2Cl)c(=O)n(-c2ccccc2)n1C | -4 | -5 | 0 | 0 | -2
C/C(CCC1CC(C)OC1=O)=N/Nc1nc(-c2ccccc2)cs1 (centres undefined) | -14 | -9 | 0 | 2 | 103*
CC(=O)Nc1ccccc1Oc1ccccc1 | -1 | 6 | -1 | -1 | -1
C[C@]1(C(=O)NCCCNc2ncc(C(F)(F)F)cc2Cl)C=C[C@@H](Cc2ccccc2)N1C(=O)c1ccccc1 | 34 | 17 | 0 | 0 | 3
CCOC(=O)c1c(C)c(C(=O)Nc2ccc3c(c2)OCO3)c(C)n1C | 71* | 36 | 0 | 0 | 38
CCOC(=O)c1c(S(=O)(=O)N2CCCC2)c(C)n(C)c1C | -13 | -5 | 1 | -1 | 0
COc1ccc(CC(=O)NCC(=O)Nc2ccccc2Br)cc1 | 56* | 10 | -2 | 1 | 1
COc1ccc(/C=N/NC(=O)c2cccnc2)cc1CSc1nc2ccccc2s1 | 0 | 4 | -3 | -4 | 54*
CN(C)S(=O)(=O)c1cccc(NC(=O)c2ccc(N3CCOCC3)c([N+](=O)[O-])c2)c1 | -8 | -6 | -3 | 4 | 0
Cc1ccc2cc(CCNC(=O)c3cccs3)c(=O)[nH]c2c1C | 58* | 29 | 3 | 4 | -2
Cc1ccc(-c2nc(-c3cccnc3)no2)c(C)c1 | 57* | 21 | 0 | 4 | 47
COc1ccc(NC(=O)c2cc(-c3ccccc3Cl)on2)cc1 | 42 | 17 | 2 | 2 | 56*
Cc1cccc(/C=C(\C(=O)C(=O)O)c2ccc3ccccc3n2)c1 | 14 | 26 | 1 | 4 | 15
COc1ccc(NC(=S)NC(=O)/C=C/c2ccco2)c(OC)c1 | 9 | 5 | 1 | 0 | 68*
O=C(/C=C/c1ccc(F)cc1)c1ccccc1Br | 10 | 7 | 0 | 9.3* | -3
CC(C)NC(=O)C1(C)CCCN1C(=O)c1ccccc1Br (centres undefined) | · | · | · | 3 | ·
CSc1cccc(NS(=O)(=O)c2cc(Br)cnc2N)c1 | -70 | -61* | 0 | 0 | -1
CCOc1ccc(CCNS(=O)(=O)c2c(C)nc3sccn3c2=O)cc1OCC | · | · | · | 3 | ·
COc1ccc([N+](=O)[O-])cc1NC(=O)c1ccc(Br)s1 | -6 | -4 | 0 | 2 | 52*
SMILES | HSF-1 act | HSF1 inhib | NR0B1 inh | FXN GAA850 act | AHR activator
c1ccc(CNc2nc(-c3cccs3)nc3ccccc23)cc1 | 1 | 9 | 0 | 1 | ·
CCOc1ccc(CCNC(=O)c2nn(C)c3c2CS(=O)(=O)c2ccccc2-3)cc1OCC | -6 | -7 | 0 | -1 | 12
Cc1ccc(NC(=O)c2c(C)nc3ccccn23)cc1C | 41 | 13 | 5.6* | 3 | -2
C(=C1/CCCC2=C1Nc1ncnn1C2c1ccccc1)/c1ccccc1 (centres undefined) | 90* | 53 | · | · | -1
COc1ccc(N2C(=O)CC(N3CCC(c4nc5ccccc5[nH]4)CC3)C2=O)cc1 (centres undefined) | 19 | -8 | -1 | 2 | -1
Cc1c(S(=O)(=O)N2CCCCC2)c(=O)n(C)c(=O)n1C | 4 | -4 | 4.3* | 0 | -1
CSc1nc(N)nc(N(C)C)n1 | -8 | -4 | 1 | 1 | 1
COc1ccc2cc(-c3[nH]ncc3CN3CCCN(c4ccccc4)CC3)ccc2c1 | 18 | 6 | -1 | 3 | 8
c1ccc(-c2nc(-n3nc4ccccc4n3)nc3ccccc23)cc1 | 13 | -6 | 0 | -1 | 22
O=C(Oc1oc(-c2ccco2)nc1C=Nc1ccccc1)c1ccoc1 | -86 | -81* | 2 | 2 | -4
Cc1ccc(N(CC(=O)NCc2ccco2)C(=O)CNS(=O)(=O)c2ccccc2)c(C)c1 | 42 | 13 | 1 | 1 | -3
